Reference: PubChem BioAssay AID624331 (National Center for Advancing Translational Sciences (NCATS), 2012)
Records with an inconclusive call do not appear. Values without a mark were called inactive. Active and inactive are the calls of the source. Calls follow the shape of the dose curve; as a rule, active = well fitted activation curve with a large enough effect; inconclusive = small, poorly fitted or top-dose-only effect; inactive = no such curve, though single readings can be large or run the other way.

Assay: qHTS assay for re-activators of p53 using a Luc reporter: Hit Validation with no p53 Expressed; as to activity change, positive = activation: 0% is about no effect
Conditions: p53-null cells, luciferase reporter counter-screen; series mostly up to 46.1 µM; activity change, positive = activation: at the top concentration
Description: The p53 tumor suppressor plays a key role in suppression of tumorigenesis and in human carcinogenesis. It is frequently found inactivated in human cancers, mainly by point mutation. These point mutations are found in a wide variety of human cancers and a majority of them affect the DNA binding domain of the protein. The point mutations either alter native p53 conformation or abolish DNA contact. Additionally, cancer cells with p53 mutations are more resistant to chemo-radiation therapies.
This counter screen was run against the hits identified from the primary screen. It uses a cell line that was not transfected with p53. Compounds that show activity in this counter screen show unspecific activation of the assay system and are excluded from further consideration.
NIH Chemical Genomics Center [NCGC]
NIH Molecular Libraries Probe Production Centers Network [MLPCN]
Assay Provider (PI): Yi Sung, University of Michigan at Ann Arbor
5ul of 1000 cells per well are dispensed in all wells except column 4, into white solid-bottom TC-treated Kalypsys plates. The cells are kept in Opti-MEM and supplemented with 10% FBS and dispensed using a Multidrop (Thermo). Then using the Kalypsys pin-tool, 23nl of compounds are pinned. The compounds are starting concentration at 10mM, with 1:5 dilution, 4 points, and the control compound nocodazole is pinned in column 1 at 25mM, 1:3 dilution, in duplicate, 25mM nocodazole is pinned in column 2. Please note, all concentrations are working concentrations. 5ul of 1pM purified luciferase enzyme is dispensed using the Kalypsys dispenser in column 4. Plates are incubated for 24 hrs at 37 deg C, 5% CO2, and 95% humidity. Then 4ul of the detection reagent Amplite (ABD Bioquest) is added using the Kalypsys dispenser. Plates are incubated for 10 min at ambient room temperature and are then read on the ViewLux (Perkin Elmer) using a clear filter for a luminescent read-out.
Potency is read from the fitted curve at half-maximal effect.

Structure (SMILES)	activity change, positive = activation [%]	Potency
c1ccc(-c2nnc(-c3ccccn3)nc2NC2CCCCC2)cc1	-7.46	
CC(C)/C=C1\CC/C(=C\c2ccc(N(C)C)cc2)C1=O	14.4	
Cc1ccc(NC(=O)c2ccc3nc[nH]c3c2)cc1C	9.85	
CCN1C(=O)C(=O)N(CC(=O)c2cc(C)n(C3CC3)c2C)C1=O	50	
Cc1ncsc1C(=O)Nc1nc2c(s1)CCCC2	25	
O=C(CCCN1C(=O)/C(=C/c2ccco2)SC1=S)Nc1ccccc1	-23.8	
Cc1cc(C(=O)N2CCN(c3ccccc3Cl)CC2)c(C)o1	12.6	
Nn1cnnc1N/N=C\c1ccc(-c2ccccc2[N+](=O)[O-])o1	33.7	
CC(=O)N(C)c1ccc(NC(=O)CCN2C(=O)c3ccccc3C2=O)cc1	-23.3	
CC1(C)Oc2ccc(NC(=O)C3COc4ccccc4O3)cc2O1 (stereo not given)	18	
Cc1ccc(S(=O)(=O)c2cn(CC(=O)Nc3ccccc3)c3ccc(F)cc3c2=O)cc1	-53.5	
Cc1ccc2oc(C(=O)Nc3cc(C)on3)c(C)c2c1		9.2 µM (active)
CC1CCN(C2=C(NS(=O)(=O)c3ccc(Br)cc3)C(=O)c3ccccc3C2=O)CC1	48	
O=C(Nc1ccc(Cl)cc1Cl)c1ccc2c(c1)OCCO2	28.2	
Cc1nc(NC(=O)c2csc3ccccc23)sc1C	-13.5	
COc1ccc(C(=O)O/N=C(\N)c2ccccc2)c(OC)c1		1.16 µM (active)
COc1ccccc1Oc1c(C)oc2c(CN(C)C)c(O)ccc2c1=O	-5.95	
O=C(Nc1ccc(Br)cn1)c1cccc(-c2cc3ccccc3oc2=O)c1	-13.3	
O=C(NC(=S)NC1CCCCC1)c1ccccc1[N+](=O)[O-]	-8.53	
CC(C)CCn1cnc2c(sc3nc4c(cc32)CSC(C)(C)C4)c1=O	33	

Structure (SMILES)	activity change, positive = activation [%]	Potency
Cc1nonc1NCn1nnc2ccccc21	2.44	
CCS(=O)(=O)NCCc1csc(-c2ccccc2)n1	-21.3	
CCCOc1ccc(-c2cc3onc(-c4ccccc4)c3c(=O)n2C)cc1	1.56	
Fc1ccccc1OCCSc1nnnn1-c1ccccc1	40.7	
Cc1cc(NC(=O)c2cccc(COc3ccc(Br)cc3)c2)no1	-10.5	
CN(CC(=O)Nc1ccc(Cl)c(Cl)c1)C(=O)C1CCCC1	-43.5	
CC(=O)c1cccc(NS(=O)(=O)N(C)C)c1	0.341	
C=CCn1c(C)cc(C(=O)CSc2nc3ccccc3o2)c1C	18.2	
O=C(/C=C/c1ccco1)Nc1ccccn1	-15.9	
CC(Cc1ccccc1)NC(=O)c1ccc([N+](=O)[O-])cc1 (stereo not given)	49.8	
CCOC(=O)c1csc(Nc2nc3ccc(F)cc3s2)n1	16.4	
Cc1ccc(NC(=O)/C=C/c2ccc([N+](=O)[O-])s2)c(C)c1	-74.5	
C#CC(C)(CC)NC(=O)Cn1nnc(-c2ccc(S(C)(=O)=O)cc2)n1 (stereo not given)	-8.63	
Cc1csc(NC(=O)/C=C/c2ccco2)n1	21.2	
O=C1CCCC(O)=C1N=Nc1c(Cl)cc(Cl)cc1Cl	-8.49	
Cc1occc1C(=O)NN=C1C2CC3CC(C2)CC1C3	-3.28	
COc1cc(NC(=O)CN2C(=O)COc3ccc(S(=O)(=O)N4CCCC4)cc32)cc(OC)c1	-13.5	
O=C(NNC1=C(C(=O)C(F)(F)F)CCC1)c1cccc(O)c1	-60.1	
Cc1ccnc(NC(=O)c2sc3cc(Cl)ccc3c2Cl)c1	3.29	
CC(C)C(=O)Nc1ccc(-c2nc3cccnc3o2)cc1	20.2	
